Bioassay records deposited in PubChem by Johns Hopkins Ion Channel Center.
KCNQ2 pot – enhances the rat KCNQ2 potassium channel | O88943 | CHO-K1 KCNQ2, FluxOR thallium flux fluorescence; active compounds read high | B-score at 10 µM | 310,000 tested, 0.54% active;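 active = fluorescence ratio B-score at least 3 SD of library B-scores, with initial fluorescence B-score within 3 of them, cut at about 5.3 in these data; same plate scores as AID 2156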;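 also: B-score of peak minus minimum over baseline fluorescence ratio after K+ and Tl+ stimulus; positive B-score means potentiation of KCNQ2 with more thallium influx and brighter signal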
KCNQ2 block – blocks the rat KCNQ2 potassium channel. O88943. CHO-K1 KCNQ2, FluxOR thallium flux, 20 min; active compounds read low. B-score at 10 µM. 310,000 tested, 1.1% active. AID 2156;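 active = fluorescence ratio B-score at most minus 3 library SDs, with starting brightness B-score within 2 library SDs, cut at about -5.5 in these data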
Kir21 confirm – confirmation of mouse Kir2.1 potassium channel inhibitors; shares compounds with KCNQ2 pot; Kir2.1-expressing cells, FluxOR thallium flux fluorescence; active compounds read low; Tl flux remaining, % of negative control (active compounds read low), % at 10 µM; 2,300 tested, 41% active; AID 2032;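 active = Primary-screen hit whose thallium flux fell at least 3 control SD below untreated wells in both duplicates, with normal baseline fluorescence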
Target sequence (P35561 whole entry, looked up): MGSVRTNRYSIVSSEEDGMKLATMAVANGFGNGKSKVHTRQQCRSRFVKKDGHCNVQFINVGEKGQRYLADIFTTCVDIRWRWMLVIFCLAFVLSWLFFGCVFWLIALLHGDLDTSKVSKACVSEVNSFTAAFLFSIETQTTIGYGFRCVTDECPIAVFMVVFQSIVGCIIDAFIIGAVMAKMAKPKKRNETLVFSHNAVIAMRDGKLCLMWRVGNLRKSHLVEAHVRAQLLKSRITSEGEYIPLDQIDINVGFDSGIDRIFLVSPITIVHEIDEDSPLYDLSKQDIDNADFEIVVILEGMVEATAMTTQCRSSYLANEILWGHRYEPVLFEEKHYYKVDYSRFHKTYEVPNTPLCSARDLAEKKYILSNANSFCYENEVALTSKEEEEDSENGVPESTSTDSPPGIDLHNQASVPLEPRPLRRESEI
HEK293 Tl flux – parental HEK293 activity in Kir2.1 inhibitor counter-screen; shares compounds with KCNQ2 pot; parental HEK293 cells, FluxOR thallium flux fluorescence; 0% = unstimulated blank wells; FluxOR signal as % of negative control (100 = no effect), % at 10 µM; 2,300 tested, 19% active; AID 2105;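 active = dye signal at least 3 control SD above or below untreated wells in both duplicates, raw fluorescence within 3, either direction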;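 also: percent is based on the flux ratio of peak minus minimum fluorescence over baseline F0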
CHO-K1 Tl ctr – alters thallium flux in parental CHO-K1 cells, KCNQ2 counter-screen; shares compounds with KCNQ2 pot; FluxOR thallium flux fluorescence; zero = vehicle mean+3SD, 100% = vehicle-minus-blank window; activity increase over 3SD of controls, % at 10 µM; 1,200 tested, 43% active; AID 2282;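 active = signal rise of at least 3 SD above the untreated control mean, in both duplicate wells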;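 also: counter screen of KCNQ2 potentiator hits so any rise reflects channel-independent effects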
KCNQ1 pot spec – human KCNQ1 counter-target activity of KCNQ2 potentiators; activation over 3SD threshold, % at 10 µM; CHO KCNQ1 stable, FluxOR thallium flux fluorescence; beyond 3SD, as % of vehicle-control signal; 1,200 tested, 28% active; shares compounds with KCNQ2 pot;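 active = fluorescence ratio rise of at least 3 SD of vehicle wells above their mean, in both replicate wells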
KCNQ2 pot confirm – confirmation of rat KCNQ2 potassium channel potentiators; AID 2287; 1,200 tested, 68% active; shares compounds with KCNQ2 pot; potentiation, less the hit threshold, % at 10 µM; CHO-KCNQ2 cells, FluxOR thallium flux fluorescence;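 active = fluorescence ratio rising 3 SD or more over the vehicle control mean in both replicates, plus primary screen hit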;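 also: peak minus minimum thallium fluorescence divided by baseline after K/Tl stimulus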
Kir21 spec – tests whether KCNQ2 potentiators also affect mouse Kir2.1; shares compounds with KCNQ2 pot; HEK293 Kir2.1, FluxOR thallium flux fluorescence; activity over 3SD threshold, % at 10 µM; 1,200 tested, 2% active; AID 2345;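 active = fluorescence ratio rise of at least 3 SD above the vehicle-control mean, seen in both replicates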
KCNQ2 W236L MoA – KCNQ2 potentiators acting on retigabine-insensitive rat KCNQ2 W236L mutant | CHO KCNQ2-W236L, automated patch clamp current | 940 tested, 10% active | shares compounds with KCNQ2 pot | AID 2558 | current increase over 3SD of negative controls (%), active compounds read high, % at 25 µM;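 active = current increase at least 3 SD of the untreated controls above them in both duplicate recordings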
Of the large screens only hits and unclear results are named; the others gave an inactive call (follow-up assays come after a bar, where shown). Most compounds without a hit are left out; they make up all but 1.6% or so of the library.

CCCCOCCCNC(=O)c1ccc2c(c1)OCO2	KCNQ2 pot 6.5 | Kir21 confirm inactive | HEK293 Tl flux inactive | CHO-K1 Tl ctr 1.4 | KCNQ1 pot spec inactive | KCNQ2 pot confirm inactive | Kir21 spec inactive
CC(C)c1ccc(N(C(=O)c2ccco2)C(C(=O)NC2CCCC2)c2ccncc2)cc1 (stereo unspecified)	none (no result: KCNQ2 pot)
Cn1c(SCC(=O)Nc2nccs2)nnc1-c1ccco1	none (no result: KCNQ2 pot)
Cc1cccc(NC(=S)NC(=O)c2ccco2)c1C	KCNQ2 pot 9.9 | Kir21 confirm inactive | HEK293 Tl flux 364.5% | CHO-K1 Tl ctr inactive | KCNQ1 pot spec inactive | KCNQ2 pot confirm 46.0 | Kir21 spec inactive | KCNQ2 W236L MoA inactive
CCOc1ccc(C(=O)NCC(=O)NC(C)CCc2ccccc2)cc1OCC (stereo unspecified)	none (no result: KCNQ2 pot)
CCCc1nc2ccccc2c(=O)n1CCc1ccccc1	none (no result: KCNQ2 pot)
O=C(CSc1nc(-c2ccco2)cc(C(F)(F)F)n1)N1CCN(Cc2ccccc2)CC1	KCNQ2 pot 23 | Kir21 confirm inactive | HEK293 Tl flux inactive | CHO-K1 Tl ctr 81 | KCNQ1 pot spec inactive | KCNQ2 pot confirm 42 | Kir21 spec inactive | KCNQ2 W236L MoA inactive
O=C1/C(=C\c2ccncc2)CCc2ccccc21	none (no result: KCNQ2 pot)
Cc1ccc(NC(=O)Nc2c(Cl)cccc2Cl)cn1	none (no result: KCNQ2 pot)
c1ccc2c(NCC3CCCO3)nc(N3CCCCC3)nc2c1 (stereo unspecified)	none
CCN(CC)S(=O)(=O)c1ccc(NC(=O)C2c3ccccc3Oc3ccccc32)cc1	none (no result: KCNQ2 pot)
Cc1ccc(-n2ncc3c2CC(C)(C)CC3NC(=O)CCc2c(C)noc2C)cc1 (stereo unspecified)	none (no result: KCNQ2 pot)
COc1ccc(CC(=O)Nc2ccccc2N2CCCCC2)cc1OC	none (no result: KCNQ2 pot) | Kir21 confirm inactive | HEK293 Tl flux 78%
O=[N+]([O-])c1ccc(S(=O)(=O)c2ccccc2)nc1	KCNQ2 block -5.9 | Kir21 confirm inactive | HEK293 Tl flux 70%
N#C/C(=N\Nc1cccc(C(F)(F)F)c1)C(=O)c1csc(-c2cccnc2)n1	KCNQ2 pot 6.38 | Kir21 confirm inactive | HEK293 Tl flux 69.5% | CHO-K1 Tl ctr 18.7 | KCNQ1 pot spec inactive | KCNQ2 pot confirm inactive | Kir21 spec inactive
CCCN1CC=C2C(C#N)=C(N)C(C#N)(C#N)C(c3cccc(OC)c3OC)C2C1 (stereo unspecified)	none (no result: KCNQ2 pot)
O=S(=O)(NCc1csc(-c2cccs2)n1)c1ccc(Cl)cc1	none (no result: KCNQ2 pot) | Kir21 confirm 42% | HEK293 Tl flux inactive
COc1ccc(C(=O)NC(Cc2c[nH]c3ccccc23)C(=O)O)cc1 (stereo unspecified)	none (no result: KCNQ2 pot)
O=C(Nc1nc2c(s1)CCc1ccccc1-2)c1cccs1	none
CCCCc1nc(SCC(=O)N2CCCC2)c2c(=O)n(C)c(=O)n(C)c2n1	KCNQ2 pot 8.17 | Kir21 confirm inactive | HEK293 Tl flux inactive | CHO-K1 Tl ctr inactive | KCNQ1 pot spec inactive | KCNQ2 pot confirm 37.9 | Kir21 spec inactive | KCNQ2 W236L MoA inactive
Cc1ccc(-c2ccc(/C=N\NC(=O)c3cc4c(ccc5ccccc54)o3)o2)cc1[N+](=O)[O-]	none
COc1cc(C(=O)Nc2cccc(NC(=O)c3cccs3)c2)cc(OC)c1OC	none (no result: KCNQ2 pot)
CCCOC1CCCN(C(=O)c2cc(Cl)c(Cl)cc2C(=O)O)C1 (stereo unspecified)	KCNQ2 pot 8.55 | Kir21 confirm inactive | HEK293 Tl flux inactive | CHO-K1 Tl ctr inactive | KCNQ1 pot spec inactive | KCNQ2 pot confirm inactive | Kir21 spec inactive
O=C(NCC(c1cccs1)N1CCOCC1)c1cc([N+](=O)[O-])ccc1Cl (stereo unspecified)	none (no result: KCNQ2 pot)
COc1ccc(/C=N/NC(=O)c2cccc(OC(F)(F)C(F)F)c2)cc1O	none (no result: KCNQ2 pot)
CC(/C=C1\SC(=S)N(NS(=O)(=O)c2ccccc2)C1=O)=C\c1ccccc1	KCNQ2 pot 12 | Kir21 confirm inactive | HEK293 Tl flux 260% | CHO-K1 Tl ctr 0.8 | KCNQ1 pot spec 63 | KCNQ2 pot confirm 56 | Kir21 spec inactive | KCNQ2 W236L MoA inactive
Cc1cccc(N(CC(=O)Nc2ccccc2-c2ccccc2)S(=O)(=O)c2ccccc2)c1C	none (no result: KCNQ2 pot)
CC(=O)c1ccc(NC(=O)CCNC(=O)c2ccc(Cl)cc2)cc1	none
CC1(C)C(=O)OC(c2c3ccccc3cc3ccccc23)C(C)(C)C1=O (stereo unspecified)	KCNQ2 pot 6.2 | Kir21 confirm inactive | HEK293 Tl flux inactive | CHO-K1 Tl ctr 12 | KCNQ1 pot spec 90 | KCNQ2 pot confirm inactive | Kir21 spec inactive
O=C(Cn1cccc1C(=O)c1ccccc1)NCCCc1ccccc1	none
COc1ccc(C(=O)N/C(=C\c2cn(C)c3ccccc23)C(=O)NCCCN2CCOCC2)cc1	none (no result: KCNQ2 pot)
Cc1ccc(NC(=O)c2cc(C(C)(C)C)nn2Cc2ccccc2)cc1	none (no result: KCNQ2 pot)
CC(=O)C1=C(C)NC(SCC(N)=O)=C(C#N)C1CC(C)C (stereo unspecified)	none (no result: KCNQ2 pot)
O=C1CSc2ccc(S(=O)(=O)N3CCN(c4ccccc4F)CC3)cc2N1	none (no result: KCNQ2 pot)
COC(=O)c1cc(=O)n(Cc2ccc3c(c2)OCO3)c(=Nc2ccc(F)cc2)s1	none (no result: KCNQ2 pot)
O=C(COc1ccccc1Br)NCc1ccco1	none
COc1ccc(CNC(=O)c2cc(C)nn2-c2ccccc2)cc1	none (no result: KCNQ2 pot)
CC(C)(C)c1ccc(NC(=O)NC2CCCc3ccccc32)cc1 (stereo unspecified)	none (no result: KCNQ2 pot)
Cn1c(C(=O)N2CCCCCC2)cc2c(=O)n(C)c3ccccc3c21	none
Cc1c(S(=O)(=O)Nc2cccc3ccccc23)c(=O)n(C)c(=O)n1C	none
CCCCn1c(-c2csc3ccccc23)n[nH]c1=S	none
Cc1c(NC(=O)COC(=O)c2ccc(Br)o2)c(=O)n(-c2ccccc2)n1C	none (no result: KCNQ2 pot) | Kir21 confirm inactive | HEK293 Tl flux inactive
COc1cccc(NC(=O)c2ccc3c(c2)CCN3S(C)(=O)=O)c1	KCNQ2 pot 17 | Kir21 confirm inactive | HEK293 Tl flux inactive | CHO-K1 Tl ctr 2.5 | KCNQ1 pot spec inactive | KCNQ2 pot confirm inactive | Kir21 spec inactive
c1ccc2c(c1)COC(CNC1CCCCC1)OC2	none
C/C(=N\NC(=O)c1cccc(Br)c1)c1ccccn1	KCNQ2 pot 7.7 | Kir21 confirm inactive | HEK293 Tl flux inactive | CHO-K1 Tl ctr inactive | KCNQ1 pot spec inactive | KCNQ2 pot confirm inactive | Kir21 spec inactive
